# High-throughput results (PubChem)
# VLA-4 inh: inhibition in human VLA-4 binding assay, primary screen, VLA-4 allosteric modulator project, MLPCN library, flow cytometry, VLA-4 expressing cells. Integrin alpha-4 (Homo sapiens), P13612. ligand binding flow cytometry. inhibition, % (about 7 µM as worked out from the volumes in the protocol). 0.2% of 330,000 active. AID 2557, 2010; in the data active means inhibition above about 50%
# A1 inh: caspase 3/7 activation in MEF A1-2A-BIM cells, primary screen, A1 inhibitor project, cell-based, luminescence, HTS; Caspase-Glo 3/7 luminescence, 3 h; percent of clofoctol response, vehicle zero; caspase activation, % (test concentration not listed); 0.066% of 330,000 active;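 active means over half of replicate activation scores above 10%, or exactly half above 10 with the replicate mean above 10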
# SUMO Mot1 rescue: yeast Mot1-301 growth rescue at high temperature, primary screen, SUMOylation pathway inhibitor project, S. cerevisiae, ATP luminescence, 38.5C | 1% of 320,000 active | growth rescue, % at 18.8 µM | AID 2716, 2010 | S. cerevisiae Mot1-301 growth rescue; percent above DMSO median, 100 means doubled;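 active means every valid replicate shows activation above 250% relative to neutral control wells; inactive means the rest, any valid replicate at or below 250%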
# AHR activator: AHR activators, primary screen, cell-based, luminescence, luciferase reporter, human. AHR-responsive luciferase reporter cells. activation, % at 5 µM. 2.5% of 320,000 active. AID 2796, 2010; in the data active means activation above about 47%
# Target sequence (P35869 whole entry, looked up): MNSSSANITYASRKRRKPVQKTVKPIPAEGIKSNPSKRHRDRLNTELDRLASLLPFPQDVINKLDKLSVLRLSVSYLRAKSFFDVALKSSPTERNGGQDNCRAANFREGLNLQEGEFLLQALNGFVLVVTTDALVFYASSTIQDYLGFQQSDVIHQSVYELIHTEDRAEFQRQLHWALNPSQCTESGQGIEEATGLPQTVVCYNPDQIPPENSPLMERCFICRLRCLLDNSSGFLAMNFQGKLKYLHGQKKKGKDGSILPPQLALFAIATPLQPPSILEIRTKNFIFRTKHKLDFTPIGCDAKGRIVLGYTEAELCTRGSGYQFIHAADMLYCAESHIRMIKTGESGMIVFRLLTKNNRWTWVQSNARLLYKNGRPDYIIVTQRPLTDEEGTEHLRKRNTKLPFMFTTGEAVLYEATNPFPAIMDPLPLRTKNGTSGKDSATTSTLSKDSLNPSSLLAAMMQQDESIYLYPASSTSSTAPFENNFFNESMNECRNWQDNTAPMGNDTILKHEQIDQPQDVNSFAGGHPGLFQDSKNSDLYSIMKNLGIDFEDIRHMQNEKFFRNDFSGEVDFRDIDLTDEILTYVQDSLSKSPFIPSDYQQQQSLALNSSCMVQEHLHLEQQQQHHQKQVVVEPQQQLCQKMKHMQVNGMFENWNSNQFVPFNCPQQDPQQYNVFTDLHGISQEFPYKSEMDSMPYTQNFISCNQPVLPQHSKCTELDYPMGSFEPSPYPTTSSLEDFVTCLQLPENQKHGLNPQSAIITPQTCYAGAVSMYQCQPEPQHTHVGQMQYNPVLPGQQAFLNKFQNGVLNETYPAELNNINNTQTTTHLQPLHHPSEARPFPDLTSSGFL
# ALR H2O2 inh: inhibitors of human ALR sulfhydryl oxidase, primary screen, biochemical, H2O2 detection, HRP-luminol luminescence, single point; FAD-linked sulfhydryl oxidase ALR (Homo sapiens), P55789; purified ALR, DTT oxidation; inhibition, % (no concentration beside the values); 3.8% of 290,000 active;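 active means mean replicate inhibition above about 79%, with every replicate also reaching it, limit read from the data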
# Efflux pump mplx: inhibitors of Candida efflux pumps in yeast, primary screen, S. cerevisiae, Nile Red, multiplex; AID 485275, 2010; 0.44% of 330,000 active; S. cerevisiae Candida pump triplex; inhibition, % at 10 µM;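 active means plate passing quality check with inhibition over a set limit, or well fluorescence over plate mean plus 4 SD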;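 further: Nile Red retained in pooled yeast measured as flow cytometry median fluorescence; higher means more Nile Red kept so more efflux inhibition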
# Yeast Mot1 SUMO: growth restoration of Mot1-301 yeast on galactose, dose response, SUMO pathway inhibitor project, whole organism, S. cerevisiae, ATP luminescence, cherry-picked samples; shares compounds with SUMO Mot1 rescue; S. cerevisiae Mot1-301 galactose growth, 24 h; -100 = growth of slx-deleted rescue strain; growth activity, percent, % at 42 µM; 2,300 tested, under 10 active; AID 493004, 2010;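 active means Signal drops as the depositor expects, and the fitted half-maximal dose is no more than ten times the top valid tested dose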;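 further: more negative values mean stronger growth rescue toward the control strain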
# Numbers stand for hits; – = inactive; · = no result shown; + = active, no number; ! = repeats disagree. Sampled rows, rich in hits. Any-hit rate of the full collection: about 7.2%.
SMILES,VLA-4 inh,A1 inh,SUMO Mot1 rescue,AHR activator,ALR H2O2 inh,Efflux pump mplx,Yeast Mot1 SUMO
CCNC(=O)OCC(CC)NC(=O)OCC(C)C (centres undefined),–,–,–,–,·,–,·
CCOc1ccc(C(C)=O)cc1CSC(=N)N,–,–,–,–,–,–,·
COc1ccc(-c2cc(C(=O)N3CCN(C(=O)c4ccccc4F)CC3)[nH]n2)cc1,–,–,–,–,–,–,·
CCN(CC)/C(=N\S(=O)(=O)c1ccc(F)cc1)c1ccccc1,–,–,551,–,–,–,–
Clc1ccc(CONc2ncnc3nonc23)c(Cl)c1,–,–,+,–,–,–,–
CCn1c(=O)n(CC(=O)Nc2ccc(F)cc2)c(=O)c2ccccc21,–,–,–,–,–,–,·
CCOc1ccccc1CN1CCCC(C(=O)Nc2cccc(-n3cccn3)c2)C1 (centres undefined),–,–,–,–,–,–,·
C[C@]12CC[C@H]3C(=CCc4cc(O)ccc43)[C@@H]1CCC2=O,–,–,538.1!,–,93.8,–,–
CC(C)(C)c1ccc(C(=O)O/N=C(\N)c2ccccc2)cc1,–,–,–,–,–,–,·
FC(F)(F)c1nc2ccccc2n2c(-c3ccc(Cl)cc3Cl)nnc12,–,–,+,–,–,–,–
O=C(NCc1ccccc1Cl)C1(S(=O)(=O)c2ccc(Cl)cc2)CC1,–,–,–,–,·,–,·
O=S(=O)(NCCc1ccc(F)cc1)c1ccc(F)cc1Br,·,·,·,·,·,–,·
O=C(Nc1ccc(F)c(F)c1)c1ccc2c(c1)OCO2,–,–,–,–,–,–,·
O=C(Nc1ccccn1)c1ccc(CN(c2ccccc2)S(=O)(=O)c2ccccc2)cc1,–,–,505,–,–,–,–
Cc1ccc(C)c(NC(NC(=O)c2ccccn2)C(Cl)(Cl)Cl)c1 (centres undefined),–,–,982,–,–,–,–
Cc1cc(=O)n2[nH]c(-c3ccc(F)cc3)nc2n1,–,–,551,–,–,–,–
COc1ccc(CN2CCNC(=O)C2CC(=O)NCc2cn3ccc(C)cc3n2)c(OC)c1 (centres undefined),–,–,838,–,–,–,–
Cn1cccc1CNC(=O)Nc1ccccc1,–,–,–,–,–,–,·
COc1ccccc1CC(=O)N1CCOCC1,–,–,878.2,–,–,–,–
COc1cc(C(C2=C(O)CC(C)(C)CC2=O)C2C(=O)CC(C)(C)CC2=O)cc(OC)c1OC (centres undefined),–,–,658,–,–,–,–
CNC(=O)Nc1cc(NC(=O)NC)cc(C(F)(F)F)c1,–,–,586,–,–,–,–
O=C(O)/C(=C\c1ccccc1)c1ccc2ccccc2c1,–,–,–,–,–,–,·
COc1cc2c(cc1OC)C(c1ccccc1[N+](=O)[O-])N(C(C)=O)CC2 (centres undefined),–,–,384,–,–,–,–
CCOc1ccc(N2CC(C(=O)OC)CC2=O)cc1 (centres undefined),–,–,385,–,–,–,–
COC(=O)CCC(=O)OC1(C)C(=O)C=C2C=C(C3CC3)N(Cc3ccc4c(c3)OCO4)C=C2C1=O (centres undefined),–,–,880.8,–,–,–,–
Cc1ccccc1-c1nnnn1C1CCS(=O)(=O)C1 (centres undefined),–,–,+,–,–,–,–
CC1Oc2ccccc2OC1(O)c1ccccn1 (centres undefined),–,–,–,–,–,–,·
COc1ccc(NS(=O)(=O)c2ccc(C(=O)OC(C)C(=O)N3CCOCC3)cc2)cc1 (centres undefined),–,–,–,–,–,–,·
